Test results as given in PubChem BioAssay (EPA / NIEHS).
Records with an inconclusive call do not appear. Calls of active or inactive are those of the source. How the source made its calls, unless noted: active means hit-call score of the fitted dose curve at least 0.9, where 1 is the maximum; inconclusive means response in the unintended direction; inactive means score below 0.9.

Experiments:
[1] = molecular target: Cellular tumor antigen p53 (Homo sapiens) (UniProt P04637); assay: TOX21_p53_BLA_p2_ratio: Tox21 HCT-116 p53 Agonism Beta-lactamase Assay, Ratio, Phase 2 (AID 2283592)
In short: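 An inducible beta-lactamase reporter in HCT116 cells signals p53 pathway activation. After 16 h chemical exposure at 37C, cells load CCF4-AM substrate for 2 h at room temperature; activity is the cleaved/uncleaved emission ratio relative to DMSO.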

[2] = molecular target: Cellular tumor antigen p53 (Homo sapiens) (UniProt P04637); assay: TOX21_p53_BLA_p3_ratio: Tox21 HCT-116 p53 Agonism Beta-lactamase Assay, Ratio, Phase 3 (AID 2283596)
In short: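 HCT116 p53-bla cells (4000/well) given compound in DMSO (217-fold dilution) after 5 h, incubated 16 h at 37C. CCF4-AM substrate 2 h at room temperature; 460/530 nm emission ratio, gain fitted against DMSO.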

[3] = molecular target: Cellular tumor antigen p53 (Homo sapiens) (UniProt P04637); assay: TOX21_p53_BLA_p5_ratio: Tox21 HCT-116 p53 Agonism Beta-lactamase Assay, Ratio, Phase 5 (AID 2283599)
In short: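 HCT-116 cells carrying a p53-inducible beta-lactamase reporter were seeded at 4000 cells/well and dosed after 5 h with compound in DMSO (217-fold dilution). After 16 h at 37C, CCF4-AM substrate was added for 2 h, and the 460/530 nm emission ratio was scored as gain-of-signal versus DMSO.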

[4] = TOX21_p53_BLA_p5_viability: Viability Assessment in the Tox21 HCT-116 p53 Agonism Beta-lactamase Assay, Phase 5 (AID 2283600)
In short: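 Counter-readout for cytotoxicity: ATP-dependent luminescence from CellTiter-Glo, read in the beta-lactamase wells after 30 min at RT, following a 16 h compound exposure at 37C.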

[5] = molecular target: Cellular tumor antigen p53 (Homo sapiens) (UniProt P04637); assay: TOX21_p53_BLA_p4_ratio: Tox21 HCT-116 p53 Agonism Beta-lactamase Assay, Ratio, Phase 4 (AID 2283601)
In short: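 HCT116 cells carrying an inducible beta-lactamase reporter were plated at 4000 cells/well, rested 5 h, then exposed to compounds in DMSO (217-fold dilution) for 16 h at 37C. CCF4-AM substrate was loaded 2 h at room temperature; 460/530 nm emission ratio scored gain-of-signal versus DMSO.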

[6] = CCTE_Harrill_HTTr_Viability_MCF7: CCTE's 6-hour Cell Viability Assessment for the High-Throughput Transcriptomics (HTTr) Platform, in MCF-7 cells cultured in DMEM + 10% fetal bovine serum, Harrill Lab (AID 2284010; active means hit-call score of the fitted dose curve at least 0.9, where 1 is the maximum; inactive means score below 0.9)
In short: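 Viability measured through PI dye exclusion by high-content imaging at 6 h post-dosing.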

[7] = CCTE_Harrill_HTTr_Apoptosis_MCF7: CCTE's 6-hour Apoptosis Assessment for the High-Throughput Transcriptomics (HTTr) Platform, in MCF-7 cells cultured in DMEM + 10% fetal bovine serum, Harrill Lab (AID 2284011; active means hit-call score of the fitted dose curve at least 0.9, where 1 is the maximum; inactive means score below 0.9)
In short: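 Cells are dosed with test chemicals at eight concentrations and imaged 6 hours later for caspase-3/7 activity using a green fluorogenic detection reagent. Activity is fitted in both directions against DMSO controls.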

[8] = CCTE_Harrill_HTTr_CellCount_MCF7: CCTE's Cell Proliferation Assessment for the High-Throughput Transcriptomics (HTTr) Platform, Harrill Lab (AID 2284012);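 further: count of Hoechst-stained nuclei per well by high-content imaging in MCF-7 cells; cells exposed to compound for six hours; intended direction is loss of nuclei count meaning fewer cells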
In short: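 Nuclei counting (Hoechst, high content imaging) in MCF-7 after a 6 h treatment at eight concentrations. Activity fitted bidirectionally, DMSO as negative control.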

[9] = TOX21_p53_BLA_p4_viability: Viability Assessment in the Tox21 HCT-116 p53 Agonism Beta-lactamase Assay, Phase 4 (AID 2283597);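 further: hits lower the luminescence signal meaning cytotoxicity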
In short: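 Compound exposure of HCT116 cells lasts 16 h at 37C, 5% CO2, with DMSO stocks diluted 217-fold. Cellular ATP is then quantified by CellTiter-Glo luminescence after 30 min at room temperature.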

[10] = UKN5_HCS_SBAD2_cell_viability: Viability Assessment in the University of Konstanz (UKN) Leist Lab Neurite Outgrowth Assay in human iPSC-derived immature Dorsal Root Ganglia Neurons (UKN5) (AID 2284056; active means hit-call score of the fitted dose curve at least 0.9, where 1 is the maximum; inactive means score below 0.9)
In short: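 iPSC-derived immature peripheral neurons (SBAD2) seeded on Matrigel with CHIR99021, SU5402 and DAPT, dosed 1 h later for 24 h. Viability from Hoechst H-33342 and calcein-AM live staining, high-content imaging; bidirectional fit versus DMSO.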

[11] = UKN5_HCS_SBAD2_neurite_outgrowth: University of Konstanz (UKN) Leist Lab Neurite Outgrowth Assay in human iPSC-derived immature Dorsal Root Ganglia Neurons (UKN5) (AID 2284070; active means hit-call score of the fitted dose curve at least 0.9, where 1 is the maximum; inactive means score below 0.9); settings: actives raise or lower the signal
In short: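 SBAD2 neurons, 24 h compound treatment, calcein-AM neurite area via HCS imaging; DMSO baseline, gain or loss of signal.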

[12] = UKN4_HCS_LUHMES_neurite_outgrowth: University of Konstanz (UKN) Leist Lab Neurite Outgrowth Assay in human LUHMES cells (UKN4) (AID 2284206; active means hit-call score of the fitted dose curve at least 0.9, where 1 is the maximum; inactive means score below 0.9); settings: actives raise or lower the signal
In short: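 2-day-differentiated LUHMES, 24 h cpd exposure, live calcein-AM + H-33342 stain, HCS fluorescence imaging of neurite area; DMSO = baseline, bidirectional fit.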

[13] = UKN4_HCS_LUHMES_cell_viability: Viability Assessment in the University of Konstanz (UKN) Leist Lab Neurite Outgrowth Assay in human LUHMES cells (UKN4) (AID 2284232; active means hit-call score of the fitted dose curve at least 0.9, where 1 is the maximum; inactive means score below 0.9)
In short: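 Human dopaminergic-model LUHMES neurons were exposed to chemicals for 24 h after a 2-day differentiation. Viability was scored by imaging Hoechst H-33342 staining, with activity fitted in both directions relative to DMSO controls.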

[14] = UKN2_HCS_IMR90_cell_viability: Viability Assessment in the University of Konstanz (UKN) Leist Lab Neural Crest Cell Migration Assay in human induced IMR90 Pluripotent Stem Cells (UKN2) (AID 2284233; active means hit-call score of the fitted dose curve at least 0.9, where 1 is the maximum; inactive means score below 0.9;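 further: viability of neural crest cells differentiated from IMR90 iPSC measured by calcein-AM fluorescence imaging; cells exposed to compound for 24 h after a 24 h migration phase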)
In short: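 iPSC-derived (IMR90) neural crest cells seeded around silicone stoppers on PLO/laminin/fibronectin; after 24 h migration in N2-S with EGF/FGF, chemical added for 24 h. Calcein-AM/Hoechst stained 30 min, high-content imaged; bidirectional fit versus DMSO.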

[15] = TOX21_p53_BLA_p3_viability: Viability Assessment in the Tox21 HCT-116 p53 Agonism Beta-lactamase Assay, Phase 3 (AID 2283593);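 further: cells exposed to compound for 16 h before reading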
In short: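 HCT-116 cells (4000/well) rested 5 h at 37C, then got DMSO compounds by pin tool (217-fold dilution) for 16 h at 37C, 5% CO2. After the bla read, CellTiter-Glo was added and luminescence read at 30 min, room temperature.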

[16] = molecular target: Thyroid hormone receptor alpha (Rattus norvegicus) + Thyroid hormone receptor beta (Rattus norvegicus) (UniProt P18113+P63059); assay: TOX21_TR_LUC_GH3_Antagonist_Followup: Tox21 GH3 Thyroid Hormone Receptor Antagonism Luciferase Follow-Up Assay (AID 2283942)
In short: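 Rat pituitary GH3 cells with a TRα/TRβ-driven luciferase reporter, 5 h attachment, then 15 concentrations (92 uM to 5nM final) plus 1.0 nM T3 agonist, 24 h at 37C/5% CO2. ONE-Glo luminescence; signal change fitted against DMSO baseline.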

[17] = TOX21_TRB_BLA_Antagonist_Followup_viability: Viability Assessment in the Tox21 Thyroid Hormone Receptor beta Antagonism Beta-lactamase (BLA) Follow-Up Assay (AID 2283961)
In short: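 Cytotoxicity is measured in parallel with the antagonist-mode TRβ beta-lactamase screen, using ATP-coupled luciferase luminescence. Engineered HEK293T cells are treated for 18 h with 11-point compound series in triplicate.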

[18] = molecular target: Retinoic acid receptor RXR-alpha (Homo sapiens) (UniProt P19793); assay: TOX21_TR_RXR_BLA_Antagonist_Followup_ratio: Tox21 Thyroid Hormone Receptor beta Retinoid X Receptor alpha (RXRa) Antagonism Beta-lactamase (BLA) Follow-Up Assay, Ratio (AID 2283972)
In short: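 Antagonist mode used GAL4 UAS-driven beta-lactamase in HEK293T cells expressing RXRa, treated for 16 h with compound concentration series. Activity was taken from the blue/green (460:530 nm) ratio of cleaved to uncleaved substrate.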

Measured: outcome

Cellular tumor antigen p53 (Homo sapiens), sequence (P04637 whole entry, looked up): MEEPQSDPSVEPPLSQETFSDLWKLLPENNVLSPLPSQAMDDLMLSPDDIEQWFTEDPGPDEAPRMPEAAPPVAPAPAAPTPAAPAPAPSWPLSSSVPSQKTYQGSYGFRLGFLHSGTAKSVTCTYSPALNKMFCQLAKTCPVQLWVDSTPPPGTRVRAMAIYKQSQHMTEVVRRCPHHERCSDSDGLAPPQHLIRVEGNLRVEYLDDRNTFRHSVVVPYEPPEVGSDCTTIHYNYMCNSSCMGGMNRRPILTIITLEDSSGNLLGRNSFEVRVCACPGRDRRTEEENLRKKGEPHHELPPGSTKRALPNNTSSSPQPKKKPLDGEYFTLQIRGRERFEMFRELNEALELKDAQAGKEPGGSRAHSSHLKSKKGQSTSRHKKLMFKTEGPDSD
Retinoic acid receptor RXR-alpha (Homo sapiens), sequence (P19793 whole entry, looked up, the tested form may be a part): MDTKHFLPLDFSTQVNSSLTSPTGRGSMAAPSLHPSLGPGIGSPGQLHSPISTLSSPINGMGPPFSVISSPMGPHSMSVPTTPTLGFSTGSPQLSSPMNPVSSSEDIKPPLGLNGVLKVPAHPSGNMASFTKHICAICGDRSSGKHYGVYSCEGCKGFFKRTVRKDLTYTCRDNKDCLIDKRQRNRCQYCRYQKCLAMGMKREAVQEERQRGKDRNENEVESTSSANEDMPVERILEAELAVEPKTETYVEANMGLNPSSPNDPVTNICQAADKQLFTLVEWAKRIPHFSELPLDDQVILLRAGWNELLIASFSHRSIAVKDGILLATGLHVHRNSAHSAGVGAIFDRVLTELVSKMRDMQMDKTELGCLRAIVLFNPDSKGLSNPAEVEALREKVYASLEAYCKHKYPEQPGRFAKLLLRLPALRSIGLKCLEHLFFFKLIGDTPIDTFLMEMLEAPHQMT

COc1ccc(C(CN(C)C)C2(O)CCCCC2)cc1 (centres undefined)
inactive: [1] | [2] | [3] | [4] | [5]

ClP(Cl)(Cl)(Cl)Cl
inactive: [1] | [2] | [5]

CCS(=O)(=O)C(C)(C)S(=O)(=O)CC
inactive: [1] | [2] | [3] | [5]

COc1cccc([C@@]2(O)CCCC[C@@H]2CN(C)C)c1
inactive: [1] | [2] | [5] | [6] | [7] | [8]

CCCC[n+]1cccc(C)c1
inactive: [1] | [2] | [3] | [5]

C=CCC1([C@H](C)CCC)C(=O)NC(=O)NC1=O
inactive: [1] | [2] | [3] | [4] | [5]

CCCN(CCC)CCc1c[nH]c2ccccc12
inactive: [1] | [2] | [4] | [5]

CC(C)=CCOc1c2occc2cc2ccc(=O)oc12
inactive: [1] | [9] | [3] | [4] | [5]

O=C1CN(O)C(c2ccccc2)=c2cc(Cl)ccc2=N1
inactive: [1] | [4] | [5]

CNNC
inactive: [1] | [9] | [3] | [4]

COC(=O)C1(O)c2ccccc2-c2ccccc21
inactive: [1] | [3] | [4]

COP(=S)(OC)Oc1ccc(S(N)(=O)=O)cc1
inactive: [1] | [9] | [3] | [4] | [5]

CCC1C(C)=NN=C(c2ccc(OC)c(OC)c2)c2cc(OC)c(OC)cc21 (centres undefined)
inactive: [1] | [3]

ClCC(Cl)(Cl)Cl
inactive: [1] | [3] | [4]

OC(Cn1cncn1)(c1ccc(F)cc1)c1ccccc1F (centres undefined)
inactive: [1] | [9] | [3] | [6] | [7]

Cc1ccc(N)cc1C
inactive: [1] | [3] | [5]

Cl/C=C\Cl
inactive: [1] | [5]

CN[C@@H](C)Cc1ccccc1
inactive: [1] | [9] | [10] | [11] | [12] | [13] | [14]

NC(=O)CN1CC(O)CC1=O (centres undefined)
inactive: [1] | [4]

CN(C)CCc1c[nH]c2cccc(OP(=O)(O)O)c12
inactive: [1] | [3] | [4]

NNC(=O)c1cccnc1
inactive: [1] | [9] | [3] | [5]

CCCCCCC#N
inactive: [1] | [9] | [3] | [4] | [5]

C[C@@H](Cc1ccccc1)N(C)C
inactive: [1] | [9] | [3] | [4] | [5]

CN1c2ccccc2C(NCCCCCCC(=O)O)c2ccc(Cl)cc2S1(=O)=O (centres undefined)
inactive: [1] | [3] | [5]

CN1C(=O)CC(=O)N(c2ccccc2)c2cc(Cl)ccc21
inactive: [1] | [9] | [3] | [4] | [5]

c1csc(C2(N3CCCCC3)CCCCC2)c1
inactive: [1] | [3] | [5]

C1CS1
inactive: [15] | [2] | [9] | [3]

O=S(=O)(Cl)Cl
inactive: [1] | [3] | [4]

Cc1nnc(-c2ccccc2)c(=O)n1N
inactive: [15] | [2]

FC(Cl)(Cl)Cl
inactive: [1] | [4]

CCS(=O)(=O)CCSP(=O)(OC)OC
inactive: [1] | [5]

CCCCc1c(C)nc(NCC)nc1OS(=O)(=O)N(C)C
inactive: [1] | [3] | [6] | [7] | [8]

CCCCCN(C)CCC(O)(P(=O)(O)O)P(=O)(O)O
inactive: [1] | [9] | [3] | [4] | [5]

CNC(=O)Oc1ccccc1C1OCCO1
inactive: [1] | [3] | [4] | [5]

C=C(C#N)CCC#N
inactive: [1] | [3] | [4] | [5]

CN(C)CCc1ccc(O)cc1
inactive: [1] | [3] | [5]

CNC(=O)OCC[N+](C)(C)C
inactive: [1] | [9] | [4] | [5]

COc1ccccc1N1CCNCC1
inactive: [1] | [3] | [4] | [5]

O=C1OC2(c3cc(Br)c(O)cc3Oc3c2cc(Br)c(O)[c]3[Hg])c2ccccc21 (centres undefined)
inactive: [1] | [3] | [5] | [16] | [17] | [18]

CC[C@@H](CO)NC(=O)[C@@H]1C=C2c3cccc4c3c(cn4C)C[C@H]2N(C)C1
inactive: [1] | [3] | [5]
